Screening data deposited in PubChem by several laboratories.
CYP2C19 activ – human CYP2C19 activators, primary screen, biochemical, luminescence. Cytochrome P450 2C19 (Homo sapiens), P33261. recombinant CYP2C19, luciferin-H EGE luminescence; hits give high values; 0 = fully inhibited enzyme, 1 = untreated enzyme. activation factor at 5 µM. 96,000 tested, under 10 active;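 active means activation factor of at least 2 at 5 µM in the primary screen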;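 further: 0 = wells with 2.5 mM tranylcypromine and 1 = vehicle-only wells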
Target sequence (P33261 whole entry, looked up): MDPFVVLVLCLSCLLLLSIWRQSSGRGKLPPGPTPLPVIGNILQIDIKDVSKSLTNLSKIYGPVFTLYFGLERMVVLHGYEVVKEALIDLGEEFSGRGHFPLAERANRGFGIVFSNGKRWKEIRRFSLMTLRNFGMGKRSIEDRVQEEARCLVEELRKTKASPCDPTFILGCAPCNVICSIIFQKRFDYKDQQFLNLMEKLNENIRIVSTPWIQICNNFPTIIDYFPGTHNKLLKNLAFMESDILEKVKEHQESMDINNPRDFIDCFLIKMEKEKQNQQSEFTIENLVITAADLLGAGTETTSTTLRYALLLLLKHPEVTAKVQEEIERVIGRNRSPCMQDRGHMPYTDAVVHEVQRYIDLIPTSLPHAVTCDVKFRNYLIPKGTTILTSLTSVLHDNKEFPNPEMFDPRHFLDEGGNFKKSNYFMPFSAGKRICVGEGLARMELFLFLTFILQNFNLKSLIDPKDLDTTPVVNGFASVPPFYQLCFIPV
CYP2C9 inh – blockers of cytochrome P450 2C9 activity – biochemical, luminescence, ADME assay, primary screen; CYP2C9 Supersomes, luciferin-H conversion; actives 20% (n = 96,000); P11712; inhibition, % at 5 µM;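 active means blocking of liver enzyme CYP2C9 beyond about 50% at 5 µM, limit read from the data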
CYP2C19 inh – blockers of cytochrome P450 2C19 activity – biochemical, luminescence, ADME assay, primary screen | P33261 | CYP2C19 Supersomes, luciferin-H EGE luminescence, 30 min | inhibition, % at 5 µM | actives 21% (n = 96,000);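 active means CYP2C19 inhibition above a set limit at 5 µM in the primary screen, cut at about 50% in these data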;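 further: plate controls were negative control wells for no effect and 2.5 mM tranylcypromine positive control for full effect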
CYP2C9 act – human CYP2C9 activators, primary screen, biochemical, luminescence; Cytochrome P450 2C9 (Homo sapiens), P11712; recombinant CYP2C9, luciferin-H conversion; hits give high values; factor 1 = untreated enzyme, 0 = blocked; activation factor at 5 µM; actives 1.4% (n = 96,000); AID 1024, 2008;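 active means activation factor of 2 or more for CYP2C9 at a 5 µM dose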;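 further: 0 = sulfaphenazole-blocked wells and 1 = vehicle-only wells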
EphB4 antag – EphB4-ephrin-B2 interaction antagonists, primary screen, biochemical, TNYL-RAW peptide probe, fluorescence polarization; Ephrin type-B receptor 4 (Homo sapiens), P54760; AID 720, 2007; inhibition, % at 7 µM; actives 0.15% (n = 97,000); EphB4 LBD / TNYL-RAW-Alexa532 peptide;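 active means inhibition above the screen-wide mean inhibition plus 3 SD, cut at about 15% in these data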;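 further: 0% = DMSO wells and 100% = excess unlabeled TNYL-RAW peptide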
An asterisk follows results filed as active. The list is not random: actives were taken first. Their share in the collection is about 27%.

Results for CCN(CCO)Cc1cn[nH]c1-c1ccc(C)c(C)c1 ?
CYP2C19 activ: 1; CYP2C9 inh: 1.9; CYP2C19 inh: 3.3; CYP2C9 act: 1; EphB4 antag: 5.2

How did COc1ccc(-c2noc(-c3ccccc3-c3ccccc3)n2)cc1OC do in these assays?
CYP2C19 activ: 0.6; CYP2C9 inh: 66.9*; CYP2C19 inh: 36.5; CYP2C9 act: 0.3; EphB4 antag: -5.9

How did Cc1csc(NC(=O)C2CCCN(S(=O)(=O)c3cnc[nH]3)C2)n1 (configuration not stated) do in these assays?
CYP2C19 activ: 1; CYP2C9 inh: 12.8; CYP2C19 inh: -0.5; CYP2C9 act: 0.9; EphB4 antag: 4.5

Results for CC1(C)Cc2c(C#N)c(NCCc3ccccc3)nc(-c3ccco3)c2CO1 ?
CYP2C19 activ: 0.9; CYP2C9 inh: 70.1*; CYP2C19 inh: 11.8; CYP2C9 act: 0.3

Results for CSCC[C@H](Nc1ncnc2sc(C)c(C)c12)C(=O)O ?
CYP2C19 activ: 1.1; CYP2C9 inh: 83.1*; CYP2C19 inh: -6.8; CYP2C9 act: 0.2; EphB4 antag: -2.5

What do the screens show for `Cc1ccc(NC(=O)CSc2nnc(-c3ccncc3)o2)cc1`?
CYP2C19 activ: 0; CYP2C9 inh: 50.6*; CYP2C19 inh: 97.5*; CYP2C9 act: 0.5; EphB4 antag: 6.9

How did COc1cc(C2N=C(c3ccccc3)NO2)cc(Br)c1O (configuration not stated) do in these assays?
CYP2C19 activ: 0.1; CYP2C9 inh: -6.6; CYP2C19 inh: 87.3*; CYP2C9 act: 1.1; EphB4 antag: 2.7

How did O=C(Nc1ccccn1)C1CCN(S(=O)(=O)c2cccs2)CC1 do in these assays?
CYP2C19 activ: 0.6; CYP2C9 inh: 48.9; CYP2C19 inh: 37.9; CYP2C9 act: 0.5

Results for Cc1nc(NC(=O)COc2ccccc2)sc1C(=O)Nc1cccc(Cl)c1 ?
CYP2C19 activ: 1; CYP2C9 inh: 4.9; CYP2C19 inh: -2.9; CYP2C9 act: 1; EphB4 antag: -0.7

What do the screens show for `O=C(NNC(=S)NC(=O)C12CC3CC(CC(C3)C1)C2)c1ccncc1`?
CYP2C19 activ: 0.3; CYP2C9 inh: 93.9*; CYP2C19 inh: 66.8*; CYP2C9 act: 0.1; EphB4 antag: -1.5

Results for COC(=O)c1sc2ncccc2c1OCc1c(Cl)cccc1Cl ?
CYP2C19 activ: 0.7; CYP2C9 inh: 34.8; CYP2C19 inh: 33.0; CYP2C9 act: 0.7; EphB4 antag: -0.7

Results for C=CCOC(=O)C1=C(C)N=C2SCCC(=O)N2C1c1cccs1 (configuration not stated) ?
CYP2C19 activ: 0.6; CYP2C9 inh: 14.2; CYP2C19 inh: 43.4; CYP2C9 act: 0.9; EphB4 antag: 2.7

How did O/N=C\c1cccn1-c1ccc(Br)cc1 do in these assays?
CYP2C19 activ: 0.3; CYP2C9 inh: 26.0; CYP2C19 inh: 68.5*; CYP2C9 act: 0.7; EphB4 antag: -9.0

How did CC1=C(C(=O)Nc2ccccc2C)C(c2cccnc2)n2nc(CCCO)nc2N1 (configuration not stated) do in these assays?
CYP2C19 activ: 1.2; CYP2C9 inh: 52.9*; CYP2C19 inh: -15.3; CYP2C9 act: 0.5; EphB4 antag: -2.0

Results for O=C(Oc1cccc(N2C(=O)CCC2=O)c1)c1ccccc1 ?
EphB4 antag: -2.0

Results for COCCCNC(=O)c1c(N)n(-c2ccc(S(N)(=O)=O)cc2)c2nc3ccccc3nc12 ?
CYP2C19 activ: 1.1; CYP2C9 inh: -21.9; CYP2C19 inh: -10.2; CYP2C9 act: 1.2; EphB4 antag: 5.9

How did CCN1C(=O)c2cccc3c(S(=O)(=O)NCc4ccccn4)ccc1c23 do in these assays?
CYP2C19 activ: 1; CYP2C9 inh: 21.0; CYP2C19 inh: -2.3; CYP2C9 act: 0.8; EphB4 antag: -1.8

What do the screens show for `CCCn1nnnc1-c1ccc(Cl)cc1`?
CYP2C19 activ: 0.8; CYP2C9 inh: -0.9; CYP2C19 inh: 21.7; CYP2C9 act: 1; EphB4 antag: -1.0

How did O=C(Cc1ccccc1)NCCSCc1ccco1 do in these assays?
CYP2C19 activ: 0.7; CYP2C9 inh: -2.3; CYP2C19 inh: 31.4; CYP2C9 act: 1; EphB4 antag: -5.6

How did O=C(Nc1nccs1)c1ccc(COc2ccccc2Br)o1 do in these assays?
CYP2C19 activ: 0.1; CYP2C9 inh: 90.6*; CYP2C19 inh: 88.1*; CYP2C9 act: 0.1; EphB4 antag: 0.1

How did Cc1cccc(NC(=O)CS(=O)(=O)c2cn(C)c3ccccc23)c1 do in these assays?
CYP2C19 activ: 0.4; CYP2C9 inh: -10.9; CYP2C19 inh: 55.8*; CYP2C9 act: 1.1

How did COc1cccc(Nc2c(F)c(F)c(F)c(F)c2C(=O)O)c1 do in these assays?
CYP2C19 activ: 0.9; CYP2C9 inh: 61.1*; CYP2C19 inh: 8.8; CYP2C9 act: 0.4; EphB4 antag: 3.4

Results for c1ccc(N2CCN(CCc3nnc4n3CCCCC4)CC2)cc1 ?
CYP2C19 activ: 0.9; CYP2C9 inh: 8.0; CYP2C19 inh: 10.0; CYP2C9 act: 0.9

What do the screens show for `O=C(/C=C/c1cccc2ccccc12)NCCC1=CCCCC1`?
CYP2C19 activ: 0.8; CYP2C9 inh: -168.7; CYP2C19 inh: 18.3; CYP2C9 act: 2.7*; EphB4 antag: -0.2

How did c1ccc(-c2nnc(SCc3cn4ccsc4n3)o2)cc1 do in these assays?
CYP2C19 activ: 0.3; CYP2C9 inh: -2.9; CYP2C19 inh: 69.3*; CYP2C9 act: 1; EphB4 antag: 0.7

Results for Cc1cnn(C(=S)NCCc2ccccc2)c1 ?
CYP2C19 activ: 0.2; CYP2C9 inh: 29.2; CYP2C19 inh: 84.3*; CYP2C9 act: 0.7; EphB4 antag: 0.1

What do the screens show for `O=S(=O)(c1ccc(Cl)c(Cl)c1)c1snnc1-c1ccccc1`?
CYP2C19 activ: 0; CYP2C9 inh: 90.2*; CYP2C19 inh: 98.7*; CYP2C9 act: 0.1; EphB4 antag: 1.1

Results for CC1CCCCN1CC(=O)Nc1sc2c(c1C#N)CCC2 (configuration not stated) ?
CYP2C19 activ: 0.5; CYP2C9 inh: 61.1*; CYP2C19 inh: 50.9*; CYP2C9 act: 0.4; EphB4 antag: -4.6

How did Cc1ccc(C(C)n2cc(C(=O)NCc3ccncc3)nn2)cc1 (configuration not stated) do in these assays?
CYP2C19 activ: 0.6; CYP2C9 inh: 88.7*; CYP2C19 inh: 43.1; CYP2C9 act: 0.1; EphB4 antag: -5.3

How did NC(=O)NCCC1=CCCCC1 do in these assays?
CYP2C19 activ: 1; CYP2C9 inh: 5.3; CYP2C19 inh: -1.2; CYP2C9 act: 0.9; EphB4 antag: 7.9

How did O=C(CSc1nc2ncccc2[nH]1)c1ccc(F)cc1 do in these assays?
CYP2C19 activ: 0.8; CYP2C9 inh: 0.6; CYP2C19 inh: 16.2; CYP2C9 act: 1; EphB4 antag: -3.7

What do the screens show for `O=C(Cc1c[nH]c2ccccc12)Nc1nccs1`?
CYP2C19 activ: 0.5; CYP2C9 inh: 20.7; CYP2C19 inh: 54.6*; CYP2C9 act: 0.8; EphB4 antag: 1.1

Results for CNC(=O)CN(c1cc(C)ccc1OC)S(=O)(=O)c1ccc(C)cc1 ?
CYP2C19 activ: 0.9; CYP2C9 inh: 7.2; CYP2C19 inh: 10.6; CYP2C9 act: 0.9; EphB4 antag: 9.3
